Experimental findings from PubChem BioAssay (EPA / NIEHS) are described below.

Results filed as inconclusive are left out. Active and inactive are the calls of the source. Rule for the calls: active = hit-call score of the fitted dose curve at least 0.9, where 1 is the maximum; inconclusive = response in the unintended direction; inactive = score below 0.9.

Sequence of Estrogen receptor beta (Homo sapiens) (Q92731 whole entry, looked up, the tested form may be a part): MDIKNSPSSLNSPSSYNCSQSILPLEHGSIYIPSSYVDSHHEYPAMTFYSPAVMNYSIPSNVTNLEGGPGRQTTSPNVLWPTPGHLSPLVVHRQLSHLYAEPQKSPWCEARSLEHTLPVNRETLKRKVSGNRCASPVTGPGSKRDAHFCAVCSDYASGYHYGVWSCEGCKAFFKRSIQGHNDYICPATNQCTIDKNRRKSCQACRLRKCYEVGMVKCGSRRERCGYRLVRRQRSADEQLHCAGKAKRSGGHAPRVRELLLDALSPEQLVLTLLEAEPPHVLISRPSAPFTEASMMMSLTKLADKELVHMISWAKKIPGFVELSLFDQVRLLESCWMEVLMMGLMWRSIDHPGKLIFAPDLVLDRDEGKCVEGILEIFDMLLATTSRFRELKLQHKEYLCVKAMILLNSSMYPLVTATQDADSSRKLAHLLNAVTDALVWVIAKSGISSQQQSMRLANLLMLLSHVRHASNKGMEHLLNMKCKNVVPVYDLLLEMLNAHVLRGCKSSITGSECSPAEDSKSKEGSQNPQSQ

This assay deals with Estrogen receptor beta (Homo sapiens) (UniProt Q92731). As to the kind of experiment: OT_ER_ERbERb_0480: Odyssey Thera (OT) 8-hour HEK293T Protein-Complementation Assay for Estrogen Receptor-beta/-beta Homodimer (AID 2283357). How it is done:
OT_ER_ERbERb_0480 is a cell-based assay that uses HEK293T, a human kidney cell line, with measurements taken at 8 hours after chemical dosing in a 384-well plate.OT_ER_ERbERb_0480 is one of one assay component(s) measured or calculated from the OT_ER_ERbERb_0480 assay. It is designed to make measurements of protein fragment complementation, a form of binding reporter, as detected with fluorescence intensity signals by Protein-fragment Complementation technology.Data from the assay component OT_ER_ERbERb_0480 was analyzed into 1 assay endpoint. This assay endpoint, OT_ER_ERbERb_0480, was analyzed in the positive analysis fitting direction relative to DMSO as the negative control and baseline of activity. Using a type of binding reporter, measures of receptor for gain-of-signal activity can be used to understand the binding at the pathway-level as they relate to the gene ESR2. Furthermore, this assay endpoint can be referred to as a primary readout, because the performed assay has only produced 1 assay endpoint. To generalize the intended target to other relatable targets, this assay endpoint is annotated to the nuclear receptor intended target family, where the subfamily is steroidal.
Protein-fragment complementation assay, or PCA, is a method for the identification and quantification of protein-protein interactions. In the PCA, the proteins of interest ("bait" and "prey") are each covalently linked to fragments of a third protein (e.g. DHFR, which acts as a "reporter"). Interaction between the bait and the prey proteins brings the fragments of the reporter protein in close proximity to allow them to form a functional reporter protein whose activity can be measured. The OT ER beta / ER beta assay is a homodimer PCA of the ligand binding domain (LBD; amino acids 310-547) of human ER beta stably expressed in HEK293T cells. […] Cells are fixed in 4 percent formaldehyde and stained with Draq5 (BioStatus) to identify cells prior to signal detection. Fluorescent signal in the basal state of the assay is very low and is primarily punctuate and cytoplasmic. Modulation of this assay is quantified as an increase in mean fluorescence intensity in the nucleus (for agonists) or in the nucleus and cytoplasm (antagonists) relative to vehicle controls, and can be quantified on a high content imaging device or a laser scanning cytometer. The latter instrument is favored for this assay because of the rapid mode of data acquisition, the ability to acquire data from the entire cell population in a well (as opposed to a fraction of the well on the high content devices) and the larger dynamic range typically achieved with this instrument. To assess sensitivity of the ER beta/ER beta LBD assay to ligand, cells were treated with the ER agonist 17- beta-estradiol (E2) in 10-point concentration- response format for 8 hours and monitored response on a laser scanning plate cytometer (Acumen eX3; TTP Lab Tech).
Regarding `C1COCCN1`, the compound was called inactive.
On the same count and under the same terms, as for `CN(C)Cc1ccccc1O`, the entry is “inactive”; as for `CCN(Cc1cccc(S(=O)(=O)O)c1)c1ccc(C(=C2C=CC(=[N+](CC)Cc3cccc(S(=O)(=O)O)c3)C=C2)c2ccc(O)cc2S(=O)(=O)[O-])cc1`, “inactive”.
A word on the AC50: it is the concentration giving half of the maximal activity seen. Take `CC(Cc1ccc(O)c(O)c1)C(C)Cc1ccc(O)c(O)c1` (stereo not given): the AC50 is 11.9 µM (active).
Consider `CC/C=C\CCOC(C)=O`, for which the compound was called inactive.
On the same count and under the same terms, the result for `COC(=O)C1CCC(C(=O)OC)CC1` (stereo not given) reads “inactive”; that for `CCCCOc1ccc(N)cc1`, “inactive”; that for `CCCCCCC(C)OC(=O)CCCCC(=O)OC(C)CCCCCC` (stereo not given), “inactive”.
Still for that read-out and setting: the result for `CC(CCl)OP(=O)(OC(C)CCl)OC(C)CCl` (stereo not given) reads “inactive”.
Same read-out and setting: as for `Cc1cc(C)cc(O)c1`, the entry is “inactive”; as for `[Co]`, “inactive”; as for `CCCCCCOC(=O)c1ccccc1O`, “inactive”.
As for `Cc1ccc(S(=O)(=O)NCl)cc1`, the compound was classed as inactive.
Same read-out and setting: the result for `CCCCCCOC(=O)c1ccccc1` reads “inactive”.
With `C(=C(c1ccccc1)c1ccccc1)c1ccccc1`, the AC50 was 1.49 µM (active).
